For orientation: inhibition means the relative decrease from the control value, in per cent.

The text below walks through data of PubChem BioAssay.

A number with no mark means an inactive call. Calls of active or inactive are those of the source.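 Rule for the calls, unless noted: active = mean inhibition over 43.08%, the solvent-only control mean plus 3 SD; inactive = the rest.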

Assay [1] deals with Nuclear receptor coactivator 3 (Homo sapiens) (UniProt Q9Y6Q9). The assay is described as follows: NCOA3 GAL4-fusion reporter inhibition – cell-based, luminescence, quadruplicate, confirmation (AID 588792).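 Note: 0% = DMSO treated cells and 100% = gossypol at 36 µM.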 The settings on record: HEK293 GAL4-SRC3 luciferase reporter, at 3.6 µM, hits give high values. (In general: In a reporter assay the amount or activity of a reporter protein is the signal.)

For assay [2], the system named is transactivating tegument protein VP16 (Human herpesvirus 1), Gal4-VP16 luciferase reporter. The assay can be described thus: repression of VP16-driven luciferase reporter – cell-based, luminescence, high throughput, counter-screen for SRC3 inhibitor project (AID 588794; in the data active = inhibition above about 30%). The settings on record: mammalian cells, at 3.6 µM, hits give high values.

Chain of Nuclear receptor coactivator 3 (Homo sapiens) (Q9Y6Q9 whole entry, looked up, the tested form may be a part): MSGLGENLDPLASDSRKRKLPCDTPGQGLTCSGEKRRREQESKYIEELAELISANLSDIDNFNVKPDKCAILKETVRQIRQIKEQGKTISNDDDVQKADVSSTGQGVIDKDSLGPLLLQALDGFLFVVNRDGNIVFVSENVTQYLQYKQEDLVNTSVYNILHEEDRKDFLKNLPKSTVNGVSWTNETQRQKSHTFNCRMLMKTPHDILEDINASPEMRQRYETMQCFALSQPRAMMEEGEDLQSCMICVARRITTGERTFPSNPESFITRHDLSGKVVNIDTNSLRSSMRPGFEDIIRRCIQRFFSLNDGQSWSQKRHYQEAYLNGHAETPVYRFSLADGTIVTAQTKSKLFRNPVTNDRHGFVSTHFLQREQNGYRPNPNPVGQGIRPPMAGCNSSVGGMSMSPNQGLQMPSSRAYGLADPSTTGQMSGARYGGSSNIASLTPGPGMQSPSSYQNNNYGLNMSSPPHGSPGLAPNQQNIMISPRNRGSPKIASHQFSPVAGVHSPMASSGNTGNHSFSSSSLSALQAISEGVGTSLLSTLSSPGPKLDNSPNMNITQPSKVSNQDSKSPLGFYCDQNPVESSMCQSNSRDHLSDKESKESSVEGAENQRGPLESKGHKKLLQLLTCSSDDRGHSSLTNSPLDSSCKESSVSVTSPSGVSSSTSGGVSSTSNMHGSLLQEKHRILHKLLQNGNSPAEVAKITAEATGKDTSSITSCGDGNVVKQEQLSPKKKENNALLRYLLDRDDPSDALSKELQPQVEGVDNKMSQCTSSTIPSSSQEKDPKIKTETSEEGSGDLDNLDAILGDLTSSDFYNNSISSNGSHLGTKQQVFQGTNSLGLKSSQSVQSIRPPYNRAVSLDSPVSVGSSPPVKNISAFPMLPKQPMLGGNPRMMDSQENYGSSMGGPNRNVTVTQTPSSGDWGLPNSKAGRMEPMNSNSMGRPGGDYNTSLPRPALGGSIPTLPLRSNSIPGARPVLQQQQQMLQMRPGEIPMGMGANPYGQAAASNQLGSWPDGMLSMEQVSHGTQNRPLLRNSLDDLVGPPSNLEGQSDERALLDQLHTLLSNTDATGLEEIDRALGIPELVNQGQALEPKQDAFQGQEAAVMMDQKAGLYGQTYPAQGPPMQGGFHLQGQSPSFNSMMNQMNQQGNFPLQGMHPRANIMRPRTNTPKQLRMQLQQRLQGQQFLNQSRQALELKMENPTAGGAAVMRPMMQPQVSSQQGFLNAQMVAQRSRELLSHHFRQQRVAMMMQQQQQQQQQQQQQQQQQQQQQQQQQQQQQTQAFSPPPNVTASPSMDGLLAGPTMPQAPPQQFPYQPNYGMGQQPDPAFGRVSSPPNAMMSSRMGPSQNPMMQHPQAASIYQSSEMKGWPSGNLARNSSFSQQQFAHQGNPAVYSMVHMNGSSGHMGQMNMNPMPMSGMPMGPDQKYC

As for `CC[C@H](C)Cc1cn([C@@H](CCCCNC(=O)OC(C)(C)C)C(=O)NCCCCCCCCCCC(=O)N2CCN(C(=O)OC(C)(C)C)CC2)nn1`, the inhibition in assay [1] was 17.9%; in assay [2], 22.5%.

On to `c1ccc(NNC2=NCCCCC2)cc1`, for which the inhibition in assay [1] is 1.28%; in assay [2], -9.77%.

For `C=CCn1c(NCCc2ccccc2)nc2c1c(=O)n(C)c(=O)n2C`, the inhibition in assay [1] is 4.32%; in assay [2] it was 28.1%.

`CCc1c(C)nc2ncnn2c1NCCc1ccc(Cl)cc1`: the results for the inhibition in assay [1] and in assay [2] were 23.3% and 25.9%, respectively.

As for `COc1ccc(OC)c(C2C3=C(CCCC3=O)NC3=C2C(=O)CCC3)c1`, the inhibition in assay [1] is 4.98%; in assay [2], -6.31%.

With `COc1ccc(O)c(-c2[nH]ncc2C(=O)c2ccccc2)c1`, the inhibition is 26.3% in assay [1] and 18.6% in assay [2].

As for `Cc1ccc(NC(=O)c2cccc(S(=O)(=O)NCc3ccccc3)c2)nc1`, the figures for the inhibition in assay [1] and in assay [2] were -3.03% and 6.44%, respectively.

On to `O=C1CC(=O)OC(c2ccc([N+](=O)[O-])cc2)O1`, for which the results for the inhibition in assay [1] and in assay [2] were 26.8% and 40.5% (active), respectively.

With `CCN(C(=O)COC(=O)c1ccccc1Cc1ccccc1)c1c(N)n(Cc2ccccc2)c(=O)[nH]c1=O`, the results for the inhibition in assay [1] and in assay [2] were 6.67% and 13.9%, respectively.

Turning to `COc1ccc(N/N=C/c2c(C(=O)O)ccc3ccccc23)cc1`, the inhibition in assay [1] is 31.2%; in assay [2], 36.5% (active).

For `CCOC(=O)Cc1[nH]nc2c1C(c1cccc(OC)c1OC)C(C#N)=C(N)O2` (stereo not given), the inhibition is -9.29% in assay [1] and 0.25% in assay [2].

Turning to `COC(=O)c1ccccc1NC1=C/C(=N\S(=O)(=O)c2cccs2)c2ccccc2C1=O`, the inhibition in assay [1] was 2.2%; in assay [2] it was 6.65%.

Take `O=C(Nc1ccc2c(c1)CCC2)C1CCN(c2c3c(nc4ncnn24)CCC3)CC1`: the results for the inhibition in assay [1] and in assay [2] were 13.5% and 13.2%, respectively.

For `CC(C)C[C@H]1CNC(=S)N1C[C@H]1CCCN1C[C@H](Cc1ccc(O)cc1)N1C[C@H](CC(C)C)N(CC2CCCCCC2)C1=S`, the inhibition in assay [1] was 21.1%; in assay [2], 16.3%.

With `Brc1ccc(N=Nc2ccc3ccccc3n2)cc1`, the inhibition was 51.2% (active) in assay [1] and 33.7% (active) in assay [2].

As to `O=[N+]([O-])c1ccc(S(=O)(=O)CC2CSc3nc4ccccc4n32)cc1` (stereo not given), the inhibition was 15.6% in assay [1] and 18.6% in assay [2].

Turning to `Cc1ccc(C(=O)N/N=C/c2ccc(-c3cccc(C(F)(F)F)c3)o2)cn1`, the inhibition is 6.91% in assay [1] and 4.45% in assay [2].

For the compound `O=C(Nc1cc(C(=O)N2CCCC2)ccc1N1CCCC1)c1ccccc1F`, the inhibition is 27.3% in assay [1] and 13.1% in assay [2].

For the compound `CC(=O)Nc1nc(C)c(-c2csc(Nc3cccc([N+](=O)[O-])c3)n2)s1`, the inhibition was 7.09% in assay [1] and -11.4% in assay [2].

As to `O=C1N(c2cccc(Cl)c2)C(c2ccc(Cl)cc2)N2CCCN12` (stereo not given), the inhibition in assay [1] is 3.22%; in assay [2], -0.24%.

Turning to `CCOC(=O)c1c(C)[nH]c(C(=O)N/N=C\c2ccccc2O)c1C`, the inhibition in assay [1] is 11.6%; in assay [2], 12.8%.

Consider `COc1ccccc1OCC(=O)N/N=C/c1c(O)ccc2ccccc12`, for which the inhibition in assay [1] is 12.8%; in assay [2], 22.8%.

As for `CCOC(=O)c1c(C)[nH]c2c1-c1ccccc1C(=O)C2=O`, the inhibition in assay [1] was 95.1% (active); in assay [2] it was 91.5% (active).

As for `COc1ccccc1NS(=O)(=O)c1cc(NC(=O)c2[nH]c(C)c(C(C)=O)c2C)ccc1N1CCOCC1`, the inhibition in assay [1] is 15.5%; in assay [2], -14.8%.

As for `c1ccc(Oc2cccc(Oc3ccccc3)n2)cc1`, the inhibition is 5.37% in assay [1] and 1.72% in assay [2].

On to `CCCCCCCN1C2=NCCCN2c2ccccc21`, for which the values for the inhibition in assay [1] and in assay [2] were -5.13% and 21%, respectively.

Turning to `CC1CN(Cc2ccccc2)c2nc3c(c(=O)n(CC(N)=O)c(=O)n3C)n2C1` (stereo not given), the inhibition in assay [1] was 0.26%; in assay [2] it was -4.77%.

Regarding `Cc1ccc(O)c(C(=O)c2cnc3c(c2)COc2ccccc2-3)c1`, the inhibition in assay [1] is -8.22%; in assay [2] it was 5.53%.

As for `Cc1cccc(OC(=O)NCCOC(=O)N(O)c2ccc(Cl)cc2)c1`, the inhibition is 4.94% in assay [1] and -5.77% in assay [2].

In the case of `C=CCN1CN(S(=O)(=O)c2cccs2)c2nc3ccccc3nc21`, the inhibition was -9.88% in assay [1] and 7.9% in assay [2].

On to `O=C(Nc1ccccc1Cc1ccccc1)c1ccccc1NS(=O)(=O)c1ccc(Cl)s1`, for which the inhibition in assay [1] is 4.01%; in assay [2], 24.9%.

As to `COc1ccc2c(O)c(-c3c(C)cc(C)cc3C)c(=O)[nH]c2c1`, the inhibition in assay [1] was -14.3%; in assay [2] it was -6.8%.

Regarding `O=C(NNc1ccc(O)cc1)c1ccc(Br)cc1`, the inhibition in assay [1] is 31.5%; in assay [2], 63.4% (active).

Take `COC(=O)/C(C#N)=C\c1c(OC)[nH]c2ccccc12`: the inhibition in assay [1] was 18.6%; in assay [2], 12.4%.

On to `O=C(NCc1cccs1)C1CCN(S(=O)(=O)c2ccccc2F)CC1`, for which the inhibition in assay [1] is 0.65%; in assay [2], -0.48%.

Take `C=CCOn1c(C)c(C(C)=O)c2c3nonc3ccc21`: the results for the inhibition in assay [1] and in assay [2] were 42% and 25.4%, respectively.

As for `COc1ccc(OCc2nn3c(-c4ccco4)nnc3s2)cc1`, the inhibition was -8.03% in assay [1] and -4.08% in assay [2].

`Cc1ccc(S(=O)(=O)NCCC(=O)N2CCN(c3ccccc3)CC2)cc1C`: the figures for the inhibition in assay [1] and in assay [2] were 6.68% and -3.89%, respectively.

As for `CC(=O)Nc1ccc(S(=O)(=O)NCCSCc2ccccc2Cl)cc1`, the figures for the inhibition in assay [1] and in assay [2] were 12.3% and 17.1%, respectively.

For `COc1ccc(C)cc1NC(=O)c1nnn(Cc2cccc(F)c2)c1N`, the inhibition in assay [1] is 22.3%; in assay [2], 26.1%.

Take `C=C(C(=O)c1ccccc1)C(CC(=O)c1ccccc1)c1ccccc1` (stereo not given): the values for the inhibition in assay [1] and in assay [2] were 25.9% and 41.1% (active), respectively.

On to `Cc1ccc(-n2c(-c3ccccc3)c[n+]3c2CCC3)cc1`, for which the inhibition in assay [1] is 14.4%; in assay [2], 30.6% (active).

Regarding `CCOc1cc(N2CCOCC2)c(OCC)cc1NC(=O)c1cc(-c2ccco2)nc2ccccc12`, the inhibition in assay [1] was 17.5%; in assay [2], 8.51%.

On to `Cc1cc(Br)cc(/C=N/NC(=O)c2ccc3c(c2)OCO3)c1O`, for which the inhibition in assay [1] is 18.9%; in assay [2], 26.3%.

For the compound `Cc1cc(C=C2C(=O)c3ccccc3C2=O)c(C)n1-c1cccc(C(=O)O)c1`, the inhibition is 23.3% in assay [1] and 10.4% in assay [2].

For `O=C(Nc1ccc(OC(F)(F)F)cc1)Nc1cccc([N+](=O)[O-])c1`, the inhibition in assay [1] is -15.5%; in assay [2], 1.65%.

Turning to `COc1ccc(-n2c(-c3ccc(Br)cc3)c[n+]3c2SC(C)C3)cc1` (stereo not given), the inhibition in assay [1] is 12.5%; in assay [2], 23.3%.

Take `O=C(CCc1ccncc1)NC1CCCc2c1cnn2-c1ccc(F)cc1F` (stereo not given): the inhibition in assay [1] is 0.71%; in assay [2], 18.6%.

For `Nc1ncnc(Sc2ccc(Cl)cc2)c1[N+](=O)[O-]`, the inhibition is 13.4% in assay [1] and 9.09% in assay [2].

`CC(=O)Nc1ccc(S(=O)(=O)Oc2ccccc2N2CCCCC2)cc1`: the inhibition is -3.48% in assay [1] and 0.67% in assay [2].
